Reference: article PMC4336329 (PLoS ONE, 2015)
The whole screen tested about 310,000 compounds, of which about 2,200 (0.71%) showed an effect of 50% or more. The effect is printed as a negative number. The sample holds strong results, similar compounds and a random draw of the others, so the mix is not that of the screen.

These compounds were tested against human ether-à-go-go-related gene (hERG) potassium channel (human, UniProt Q12809) (assay: primary screen, population patch clamp on CHO cells stably expressing hERG; higher = less effect of the substance).
Chain of human ether-à-go-go-related gene (hERG) potassium channel (Q12809 whole entry, looked up): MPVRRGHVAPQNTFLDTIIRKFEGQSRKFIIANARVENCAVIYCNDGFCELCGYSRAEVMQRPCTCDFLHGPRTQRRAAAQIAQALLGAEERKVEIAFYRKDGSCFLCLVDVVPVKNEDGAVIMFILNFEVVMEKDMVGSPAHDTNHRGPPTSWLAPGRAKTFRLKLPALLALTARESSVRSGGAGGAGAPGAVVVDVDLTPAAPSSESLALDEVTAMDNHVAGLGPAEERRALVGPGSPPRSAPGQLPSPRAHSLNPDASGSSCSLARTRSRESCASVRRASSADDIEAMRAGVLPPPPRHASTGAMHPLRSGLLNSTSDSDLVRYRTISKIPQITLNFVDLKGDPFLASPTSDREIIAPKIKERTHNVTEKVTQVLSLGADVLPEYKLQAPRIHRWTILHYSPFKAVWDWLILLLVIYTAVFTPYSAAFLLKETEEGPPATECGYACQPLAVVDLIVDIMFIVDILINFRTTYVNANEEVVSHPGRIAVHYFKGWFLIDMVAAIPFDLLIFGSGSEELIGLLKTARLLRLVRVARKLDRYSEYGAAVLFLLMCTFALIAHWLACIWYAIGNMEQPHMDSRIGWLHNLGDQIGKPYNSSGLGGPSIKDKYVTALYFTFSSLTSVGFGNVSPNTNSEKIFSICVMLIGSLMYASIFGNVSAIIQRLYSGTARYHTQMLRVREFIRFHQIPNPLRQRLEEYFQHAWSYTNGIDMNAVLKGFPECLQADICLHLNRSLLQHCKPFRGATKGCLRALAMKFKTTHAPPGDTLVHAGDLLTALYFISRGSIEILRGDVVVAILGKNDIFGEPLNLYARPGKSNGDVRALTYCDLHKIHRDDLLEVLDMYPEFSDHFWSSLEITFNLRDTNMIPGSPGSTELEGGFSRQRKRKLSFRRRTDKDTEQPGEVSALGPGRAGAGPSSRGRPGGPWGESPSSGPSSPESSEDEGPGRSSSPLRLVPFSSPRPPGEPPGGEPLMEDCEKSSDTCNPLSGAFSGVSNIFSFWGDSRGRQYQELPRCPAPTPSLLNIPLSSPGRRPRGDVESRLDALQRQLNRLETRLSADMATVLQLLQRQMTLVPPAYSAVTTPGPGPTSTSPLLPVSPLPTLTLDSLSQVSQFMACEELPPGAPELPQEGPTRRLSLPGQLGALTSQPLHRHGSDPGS

Structure (SMILES)	hERG current change (%, negative = inhibition) at 1uM
Cc1ccc2[nH]c3c(=O)n(CCCN4CCN(C)CC4)cnc3c2c1	-12.6%
Cc1cc(CN2CCC(n3nccc3NC(=O)c3ccccc3Cl)CC2)cc(C)c1O	-64.4%
CSc1ccc(/C=N/N2CCN(Cc3ccccc3Cl)CC2)cc1	9.96%
N/C(Cc1ccc([N+](=O)[O-])cc1)=N\OC(=O)c1ccc([N+](=O)[O-])cc1	-56.7%
CCOC(=O)C1(Cc2ccc(Cl)cc2)CCN(CCCn2cccn2)CC1	-77%
OCCC1CN(Cc2cccn2-c2nccs2)CCN1Cc1ccccc1 (centres unmarked)	-21.7%
O=C(Nc1c(C(=O)N2CCC(N3CCCCC3)CC2)oc2ccccc12)c1ccc(F)cc1	-47.7%
CCN(CC)c1ccc(C2NC(=O)NC(C)=C2C(=O)Nc2ccccc2)cc1 (centres unmarked)	17.3%
Cl.OC(COCc1ccc(Cl)cc1)CN1CCN(c2ccccn2)CC1 (centres unmarked)	-24.9%
CCOC(=O)c1c(C)[nH]c(C)c1S(=O)(=O)NCC1CCN(Cc2ccccc2F)CC1	8.12%
Cc1ccc(C(=O)C[n+]2cccc3ccccc32)cc1.[Br-]	7.24%
CCCC(=O)N(Cc1cc(=O)[nH]c2ccccc12)c1ccccc1C	13.1%
COc1ccc(/C=C/CN2CCN(CCc3ccccc3)C(CCO)C2)cc1 (centres unmarked)	-61.7%
N=c1c(C(=O)NCCc2ccccc2)cc2c(=O)n3ccccc3nc2n1CC1CCCO1 (centres unmarked)	-93.8%
CCOC(=O)C1(Cc2ccccc2)CCN(Cc2cccn2-c2cccnc2)CC1	1.67%
COc1ccc(CNC(=O)COC(=O)CN2C(=O)C(C)Oc3ccc(C)cc32)cc1 (centres unmarked)	9.75%
COc1ccc(CNC(=O)C(C)Sc2nc3ccccc3c(=O)n2CC2CCCO2)cc1 (centres unmarked)	-17.5%
Cc1ccc(C)c(Oc2coc3cc(O)ccc3c2=O)c1	0.658%
COc1ccc(CNC(=O)C2CCN(C(=O)c3cccc(Cl)c3)CC2)cc1	-3.93%
CCOC(=O)c1c(CN(CC)CC)oc2cc(Br)c(O)cc12	-59.5%
COc1ccc(CCNC(=O)Cc2cccs2)cc1	16.8%
CN1CCN(c2ccc([N+](=O)[O-])cc2C(=O)c2ccc(Cl)cc2)CC1	-24.3%

Structure (SMILES)	hERG current change (%, negative = inhibition) at 1uM
CCN(CC)c1ccc(NC(=O)CN2CCN(CC(=O)Nc3ccccc3F)CC2)cc1	-13%
Cc1nc(SCCC(=O)O)c2cc(-c3ccccc3)sc2n1	6.67%
Cc1nonc1OCCN1CCN(c2ccccc2[N+](=O)[O-])CC1.Cl	-2.31%
COCCCn1c(=NC(C)=O)c(C#N)cc2c(=O)n3cccc(C)c3nc21	-7.03%
Cc1ccc2nc3c(cc(C(=O)NCCN4CCOCC4)c(=N)n3CCCN3CCOCC3)c(=O)n2c1	5.89%
Cl.OC(COCc1ccc2c(c1)OCO2)CN1CCN(Cc2ccccc2)CC1 (centres unmarked)	-8.65%
CCOC(=O)C1(Cc2ccc(Cl)cc2)CCN(C(=O)C2=NNC(=O)CC2)CC1	-61.2%
CCCCOc1ccc(CSC2=NCCN2)cc1[N+](=O)[O-].Cl	-22.3%
CC(Oc1ccc(Cl)cc1)C(=O)Nc1ccccc1C(=O)N1CCOCC1 (centres unmarked)	-1.27%
COc1cccc(NC(=O)CN2CCN(CC(=O)Nc3ccc(F)cc3)CC2)c1	-90.6%
O=C(COc1ccc(Cl)cc1)N1CCN(Cc2ccc3c(c2)OCO3)CC1	-6.58%
CS(=O)(=O)Nc1ccc(C2=NN(C(=O)c3ccco3)C(c3cccc(F)c3)C2)cc1 (centres unmarked)	-85.9%
O=C(O)C(C(O)c1ccc([N+](=O)[O-])cc1)[n+]1ccccc1.[Br-] (centres unmarked)	18.1%
Cc1nc(NC(=O)CC(C)C)sc1-c1csc(Nc2ccc(Cl)cc2)n1	12.5%
Clc1ccc(-c2nnc(NCc3ccccc3)c3ccccc23)cc1	4.55%
CCN(CC)S(=O)(=O)c1cccc(NC(=O)c2ccc(C#N)cc2)c1	3.29%
CCN(CC)S(=O)(=O)c1ccc(NC(=O)COC(=O)c2c[nH]c(=O)[nH]c2=O)cc1	11.1%
O=C(c1cccc(C(F)(F)F)c1)C1CCCN(Cc2cccn2-c2ccccn2)C1 (centres unmarked)	-90.4%
Cc1ccc(NC(=O)N2CCCCCC2)cc1	0.321%
OCC1(Cc2ccccc2Cl)CCN(C/C=C/c2ccccc2)CC1	-27.8%
COc1ccc2[nH]c(CN3CCC(CO)(CCOc4ccccc4)CC3)c(C)c2c1	9.37%
O=C(CSc1nc2c(sc3ccccc32)c(=O)n1CCCN1CCCC1)NCC1CCCO1 (centres unmarked)	-19.8%

Structure (SMILES)	hERG current change (%, negative = inhibition) at 1uM
Cc1noc(C)c1C(=O)Nc1nc2ccc(F)cc2s1	2.2%
O=c1c2c(nc3n1CCS3)c1cc(F)ccc1n2Cc1cc(=O)n2cc(Cl)ccc2n1	10.3%
Cc1ccc(-c2cn(-c3ccc(OC(F)F)cc3)c3[n+]2CCCCC3)cc1.[Br-]	-13.3%
Cc1nnc(NC(=O)CSc2ccc(-c3ccc(Cl)cc3)nn2)s1	12.4%
COc1ccc(C2c3ccc4ccccc4c3Oc3ncn(CCCN(C)C)c(=N)c32)cc1 (centres unmarked)	-29%
CCOC(=O)N1CCN(C(=O)C2CCN(C(=O)c3ccc([N+](=O)[O-])cc3)CC2)CC1	-26.9%
N#Cc1ccc(OCC(=O)N2CCN(S(=O)(=O)c3ccc(Cl)s3)CC2)cc1	-22.7%
O=C(Nc1ccccc1)C1CC=CCC1C(=O)OCC1CCCO1 (centres unmarked)	-5.31%
CC(Sc1nc(-c2ccccc2)cc(C(F)(F)F)n1)C(=O)NCc1ccco1 (centres unmarked)	4.96%
C=CCNc1cnn(-c2ccc(C)cc2)c(=O)c1Sc1ccc(C)cc1	13.8%
NS(=O)(=O)c1ccc(CCNC(=O)c2cc([N+](=O)[O-])ccc2N2CCOCC2)cc1	-6.06%
CC(C)c1ccc(N(CC(=O)N2CCN(Cc3ccccc3)CC2)S(C)(=O)=O)cc1	7.12%
Cc1ccccc1CC1(CO)CCCN(C(=O)c2ccccc2N(C)C)C1 (centres unmarked)	10.9%
COc1ccc(/C=C(\NC(=O)c2ccc(C)cc2)C(=O)NCCCn2ccnc2)cc1	-91.7%
Cc1ccc(Cn2nnnc2CN2CCC(c3nc4ccc(Cl)cc4[nH]3)CC2)cc1	4.97%
CC(OC(=O)CCCC(=O)Nc1ccc(F)cc1)C(=O)c1ccccc1 (centres unmarked)	12.7%
Cc1cc(C)c(CN2CCC(n3nccc3NC(=O)C3CCCC3)CC2)cc1C	-26.4%
O=C(/C=C/c1ccccc1)Nc1cc(S(=O)(=O)N2CCOCC2)ccc1N1CCCC1	15.7%
CC(NC(=O)c1ccc(S(=O)(=O)N(C)C)cc1)c1ccc(-n2ccnc2)cc1 (centres unmarked)	-40.5%
CCCSC1=C(C#N)C(c2ccc(Cl)cc2Cl)CC(=O)N1 (centres unmarked)	11.8%
O=C(/C=C/c1ccc(F)cc1)N1CCN(c2ncccn2)CC1	18.1%
COc1cccc(NC(=S)NNC(=O)Cn2nc(C(F)(F)F)cc2C)c1	9.84%

Structure (SMILES)	hERG current change (%, negative = inhibition) at 1uM
CCOc1ccc(-n2c(SCC(N)=O)nnc2-c2cccnc2)cc1	-3.26%
CCn1c(/C=C/Nc2ccccc2)[n+](CC)c2ccc(C(=O)OCC(F)(F)F)cc21.[I-]	-90.5%
Cc1ccc(C(=O)N/C(=C/c2ccccc2)C(=O)NCc2ccncc2)cc1	-37.7%
CN1CCN(S(=O)(=O)c2ccc(N3CCN(C(c4ccccc4)c4ccccc4)CC3)nc2)CC1	18.9%
O=C(NCc1n[nH]c(=S)n1-c1cccc(Cl)c1)c1ccc(S(=O)(=O)N2CCCCC2)cc1	13.6%
Cc1cccc(Nc2nc(N)nc(CN3CCN(C)CC3)n2)c1	-5.33%
CCN(CC(=O)NCc1ccc(Cl)cc1)C(=O)Cc1ccc(OC)cc1	-66.9%
COCCN(CC1CCCN(C2Cc3ccccc3C2)C1)C(=O)CSC (centres unmarked)	7.99%
O=C(Nc1cccc2ccccc12)/C(=C\c1cccc([N+](=O)[O-])c1)NC(=O)c1cccs1	-67.7%
COc1cc(NC(=O)C2CC(=O)N(Cc3ccco3)C2)cc(OC)c1 (centres unmarked)	2.39%
C=CCn1c(SCC(=O)Nc2cccnc2Cl)nnc1-c1ccc(C(C)(C)C)cc1	9.68%
Cc1ccc(CN2CCN(Cc3cccn3-c3ccccn3)CC2CCO)cc1 (centres unmarked)	-82.4%
Cc1ccccc1NC(=O)CN1CCN(C(=O)c2ccco2)CC1	5.5%
Cc1ccc(C(=O)N/C(=C\c2ccccc2)C(=O)NCc2ccncc2)cc1	-77.1%
O=C(Nc1ccnn1C1CCN(Cc2ccc3nonc3c2)CC1)c1cccc(F)c1	-1.92%
COc1ccccc1Nc1nc(N)nc(CN2CCc3ccccc3C2)n1	-2.7%
CCOc1cc([N+](=O)[O-])cc(/C=C2/NC(=O)N(Cc3ccccc3F)C2=O)c1O	4.45%
O=C(NCc1ccccc1)N1CCC(n2cnc3cc(F)ccc32)CC1	-56.6%
COc1ccc(-n2c(-c3ccc(Br)cc3)c[n+]3c2CCCCC3)cc1.[Br-]	-24.6%
O=C(OCn1nnc2ccccc2c1=O)c1cccc(S(=O)(=O)N2CCOCC2)c1	12.9%
